Consider twelve compounds from ChEMBL document CHEMBL3433997, “St. Jude Leishmania screening dataset” (2016).

Holding throughout (assay type): functional
The target in assay [1] is Solute carrier family 2, facilitated glucose transporter member 1 (Homo sapiens) (UniProt P11166). Briefly: ST_JUDE_LEISH: Cytotoxicity at 2uM final concentration against transgenic Leishmania Mexicana promastigotes LmGLUT1 that are glucose transport deficient and complemented with the human glucose transporter GLUT1. Activity is measured by DNA content using SYBR green in vitro.

For assay [2], the target named is Hexose transporter 1 (Plasmodium falciparum) (UniProt O97467). Briefly: ST_JUDE_LEISH: Cytotoxicity at 2uM final concentration against transgenic Leishmania Mexicana promastigotes LmPfHT that are glucose transport deficient and complemented with the Plasmodium falciparum hexose transporter. Activity is measured by DNA content using SYBR green in vitro.
Assay [3] concerns the target Glucose transporter (Leishmania mexicana) (UniProt O61059). Briefly: ST_JUDE_LEISH: Cytotoxicity at 2uM final concentration against transgenic Leishmania Mexicana promastigotes LmGT2 that are glucose transport deficient and complemented with the L. Mexicana glucose transporter 2. Activity is measured by DNA content using SYBR green in vitro.

Molecules are shown by their SMILES.

Sequence of Solute carrier family 2, facilitated glucose transporter member 1 (Homo sapiens) (P11166 whole entry): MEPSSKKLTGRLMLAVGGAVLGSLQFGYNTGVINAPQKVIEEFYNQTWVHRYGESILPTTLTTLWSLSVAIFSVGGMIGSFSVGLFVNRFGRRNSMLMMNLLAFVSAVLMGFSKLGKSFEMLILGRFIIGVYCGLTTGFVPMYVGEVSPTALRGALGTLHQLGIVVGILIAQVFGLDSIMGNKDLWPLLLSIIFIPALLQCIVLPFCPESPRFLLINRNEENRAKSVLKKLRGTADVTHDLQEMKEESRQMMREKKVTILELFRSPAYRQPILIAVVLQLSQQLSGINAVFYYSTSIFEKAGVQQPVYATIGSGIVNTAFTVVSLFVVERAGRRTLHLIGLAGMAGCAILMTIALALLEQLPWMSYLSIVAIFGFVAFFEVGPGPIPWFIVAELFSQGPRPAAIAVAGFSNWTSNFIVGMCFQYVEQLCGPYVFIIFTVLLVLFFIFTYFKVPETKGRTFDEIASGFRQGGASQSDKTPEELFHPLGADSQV

What is called inhibition is the change of the read-out against control, counted positive when it falls. Consider `O=C1c2cc(I)ccc2SC1c1ccccc1` (stereo unspecified), for which the inhibition was 1.22% in assay [1], 0.48% in assay [2] and 0.13% in assay [3].
For `COCc1ccccc1C(=O)NCCOc1cc(C)cc(C)c1`, the inhibition in assay [1] is -0.29%; in assay [2], 0.17%; in assay [3], -0.46%.
For the compound `Cc1cccc2nc(-c3cccc(-c4ccc(NC(=O)C(=O)c5cccn5C)cc4)c3)[nH]c12`, the inhibition in assay [1] was 2.86%; in assay [2] it was 0.6%; in assay [3], -2.97%.
For the compound `Cc1cc(N[C@@H](Cc2ccccc2)C(=O)NCc2cccc(F)c2)nc(NCCCOC(C)C)n1`, the inhibition in assay [1] came to 0.45%; in assay [2], 1.37%; in assay [3], 1.72%.
Regarding `CCCCCCCCCN1CC[C@@H](CCCc2ccnc3ccc(O)cc23)[C@@H](CC)C1`, the inhibition in assay [1] was -2.45%; in assay [2] it was -2.37%; in assay [3], -1.91%.
As to `O=C(NCc1ccccc1)Nc1ccc(-c2ccc(-c3nc4cc(C(F)(F)F)ccc4[nH]3)cc2)cc1`, the results for the inhibition in assay [1], in assay [2] and in assay [3] were 2.91%, 4.48% and 0.55%, respectively.
For `CC(C)Cc1cn(-c2nc(-c3nc4ccccc4[nH]3)cs2)c2cc(Cl)ccc12`, in that order: 6.36%, 6.84% and 7.38%.
Consider `COc1ccc2c(N/N=C/c3cccc([N+](=O)[O-])c3)ccnc2c1`, for which the inhibition in assay [1] was -2.24%; in assay [2], -3.16%; in assay [3] it was -0.29%.
`CCC(N)(C#Cc1ccc(-c2c(C)[nH]c(C)c(Br)c2=O)cc1)CC`: the inhibition was found to be 2.45% in assay [1], 2.05% in assay [2] and 0.36% in assay [3].
Turning to `CN1CCN(CC(=O)Nc2ccc(-c3cccc(-c4nc5cc(C(F)(F)F)ccc5[nH]4)c3)cc2)CC1`, the results for the inhibition in assay [1], in assay [2] and in assay [3] were 0.66%, 1.68% and -1.43%, respectively.
As to `Fc1cccc(C=NN=c2cc[nH]c3ccc(C(F)(F)F)cc23)c1`, the inhibition in assay [1] was found to be 9.27%; in assay [2], 8.79%; in assay [3], 5.06%.
`O=C(Nc1ccc(F)c(C(F)(F)F)c1)N[C@H]1CCN(CCCCCNC(=O)C2CC2c2ccc(Cl)c(Cl)c2)C1` (stereo partly specified): the inhibition was -0.22% in assay [1], -0.44% in assay [2] and -2.52% in assay [3].
